Test results from the supplement of paper PMC7366291.
Structures can show the parent of a compound that is named as a salt. ± gives the standard deviation of the averaged measurements.

The compounds below were run on Danio rerio Tg(wt1b:EGFP) embryo, pronephros (assay: pronephric angle neck segment to proximal convoluted tubule (mean of left and right), fold change vs DMSO control; higher = larger pronephric angle). Settings: 25 µM; exposure: 24-48 hpf.
Outline: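 Using a Fiji macro, distances and angles were calculated from 16 reference points set by hand on maximum projections of pronephroi imaged dorsally (470 nm, 10 z-slices) in agarose-filled 96-well plates. The dechorionated Tg(wt1b:EGFP) zebrafish embryos had received 25 μM compound in 0.5% DMSO in HEPES-buffered E3 with 0.003% PTU from 24 to 48 hpf at 28.5°C. Values more than 2 SD from a feature's mean were excluded. Each feature appears as a fold change over the mean of DMSO-treated embryos from the same day.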
For `CCC1(c2ccccc2)NC(=O)N(C)C1=O` (centres undefined) [Mephenytoin], the “pronephric angle neck segment” value was 1.0068 ± 0.00059.
For `Cc1c(N)c(=O)n(-c2ccccc2)n1C` [Ampyrone], the “pronephric angle neck segment” value was 0.97 ± 0.0034.
With `Cc1ncc([N+](=O)[O-])n1CC(C)O` (centres undefined) [Secnidazole] the “pronephric angle neck segment” value was 0.9777 ± 0.0024.
With `CCCOc1ccc2[nH]c(NC(=O)OC)nc2c1` [Oxibendazol] the “pronephric angle neck segment” value was 1.8 ± 0.035.
In the case of `CCc1cc(C(N)=S)ccn1` [Ethionamide], the “pronephric angle neck segment” value is reported as 0.96 ± 0.039.
`CCCc1nc(C)c2c(=O)nc(-c3cc(S(=O)(=O)N4CCN(CC)CC4)ccc3OCC)[nH]n12` [Vardenafil] was tested, and the “pronephric angle neck segment” value was 0.981 ± 0.041.
With `COc1cc(NS(=O)(=O)c2ccc(N)cc2)ncn1` [Sulfamonomethoxine] the “pronephric angle neck segment” value was 0.927 ± 0.096.
For `Nc1nc(F)nc2c1ncn2[C@@H]1O[C@H](CO)[C@@H](O)[C@@H]1O` [Fludarabine], the “pronephric angle neck segment” value was 0.975 ± 0.025.
For `Oc1c(I)cc(Cl)c2cccnc12` [Clioquinol], the “pronephric angle neck segment” value was 1.59 ± 0.077.
`Cc1cccc(C)c1NC(=O)C1CCCCN1C` (centres undefined) [Mepivacaine hydrochloride] was tested, and the “pronephric angle neck segment” value was 0.991 ± 0.054.
For `Nc1cc(-c2ccncc2)c[nH]c1=O` [Amrinone], the “pronephric angle neck segment” value was 0.969 ± 0.014.
In the case of `CC(=O)NCCCS(=O)(=O)O` [Acamprosate calcium], the “pronephric angle neck segment” value is reported as 0.991 ± 0.053.
For `CN1C2CCCC1CC(NC(=O)c1nn(C)c3ccccc13)C2` (centres undefined) [Granisetron], the “pronephric angle neck segment” value was 1.04 ± 0.015.
For `N[C@@H](C(=O)N[C@@H]1C(=O)N2C(C(=O)O)=C(Cl)CC[C@H]12)c1ccccc1` [Loracarbef], the “pronephric angle neck segment” value was 0.999 ± 0.025.
`COC(=O)Nc1nc2cc(C(=O)c3ccc(F)cc3)ccc2[nH]1` [Flubendazol] was tested, and the “pronephric angle neck segment” value was 1.11 ± 0.15.
`Nc1nc(=S)c2ncn([C@@H]3O[C@H](CO)[C@@H](O)[C@H]3O)c2[nH]1` [Thioguanosine] was tested, and the “pronephric angle neck segment” value was 1.03 ± 0.036.
In the case of `CC(C)NC[C@@H](O)COc1ccc(CC(N)=O)cc1` [(R)-(+)-Atenolol], the “pronephric angle neck segment” value is reported as 0.977 ± 0.029.
With `CC1(C)O[C@@H]2C[C@H]3[C@@H]4CCC5=CC(=O)C=C[C@]5(C)[C@H]4[C@@H](O)C[C@]3(C)[C@]2(C(=O)CO)O1` [Desonide] the “pronephric angle neck segment” value was 1.04 ± 0.13.
`CC(C)(C)NC[C@H](O)c1ccc(O)c(CO)c1` [Levalbuterol hydrochloride] was tested, and the “pronephric angle neck segment” value was 0.998 ± 0.031.
In the case of `C[C@H](N[C@@H](CCc1ccccc1)C(=O)O)C(=O)N1CCC[C@H]1C(=O)O` [Enalaprilat dihydrate], the “pronephric angle neck segment” value is reported as 1.01 ± 0.025.
`CCN(CC)CCOC(=O)C1(C2CCCCC2)CCCCC1` [Dicyclomine hydrochloride] was tested, and the “pronephric angle neck segment” value was 1.16 ± 0.077.
`CCN(CC)CCNC(=O)c1cc(S(C)(=O)=O)ccc1OC` [Tiapride hydrochloride] was tested, and the “pronephric angle neck segment” value was 1.036 ± 0.0056.
In the case of `NS(=O)(=O)c1cc(Cl)c(Cl)c(S(N)(=O)=O)c1` [Dichlorphenamide], the “pronephric angle neck segment” value is reported as 0.941 ± 0.041.
`O=C(Nc1ccc([N+](=O)[O-])cc1Cl)c1cc(Cl)ccc1O` [Niclosamide] was tested, and the “pronephric angle neck segment” value was 1.26 ± 0.093.
For `NC(N)=Nc1nc(CSCC/C(N)=N/S(N)(=O)=O)cs1` [Famotidine], the “pronephric angle neck segment” value was 0.9801 ± 0.0036.
With `O=C1c2cccc(O)c2C(=O)c2c(O)cccc21` [1,8-Dihydroxyanthraquinone] the “pronephric angle neck segment” value was 1.03 ± 0.036.
In the case of `Cc1c(-c2ccccc2)oc2c(C(=O)OCCN3CCCCC3)cccc2c1=O` [Flavoxate hydrochloride], the “pronephric angle neck segment” value is reported as 1.06 ± 0.02.
`CCN(CCCCOC(=O)c1ccc(OC)c(OC)c1)C(C)Cc1ccc(OC)cc1` (centres undefined) [Mebeverine hydrochloride] was tested, and the “pronephric angle neck segment” value was 0.965 ± 0.017.
In the case of `CC[C@@H](CO)NCCN[C@@H](CC)CO` [Ethambutol dihydrochloride], the “pronephric angle neck segment” value is reported as 1.02 ± 0.076.
For `NC(=O)c1ncn([C@@H]2O[C@H](CO)[C@@H](O)[C@H]2O)n1` [Ribavirin], the “pronephric angle neck segment” value was 0.985 ± 0.017.
In the case of `CCCCC(=O)O[C@H]1CC[C@H]2[C@@H]3CCc4cc(O)ccc4[C@H]3CC[C@]12C` [Estradiol Valerate], the “pronephric angle neck segment” value is reported as 1.134 ± 0.0028.
For `Cc1ccc(S(=O)(=O)NC(=O)NN2CCCCCC2)cc1` [Tolazamide], the “pronephric angle neck segment” value was 0.972 ± 0.023.
With `Cc1ncc(CO)c(CO)c1O` [Pyridoxine hydrochloride] the “pronephric angle neck segment” value was 1.06 ± 0.061.
With `NS(=O)(=O)c1cc2c(cc1Cl)NCNS2(=O)=O` [Hydrochlorothiazide] the “pronephric angle neck segment” value was 0.937 ± 0.013.
In the case of `C[C@H](CCC(=O)O)[C@H]1CC[C@H]2[C@@H]3[C@@H](O)C[C@@H]4C[C@H](O)CC[C@]4(C)[C@H]3CC[C@]12C` [Urosiol], the “pronephric angle neck segment” value is reported as 0.965 ± 0.032.
`OC[C@H]1O[C@@H](Oc2ccc(O)cc2)[C@H](O)[C@@H](O)[C@@H]1O` [Arbutin] was tested, and the “pronephric angle neck segment” value was 0.933 ± 0.018.
In the case of `NS(=O)(=O)c1cc2c(cc1Cl)NC(CC1CCCC1)NS2(=O)=O` (centres undefined) [Cyclopenthiazide], the “pronephric angle neck segment” value is reported as 1 ± 0.012.
For `CCCN[C@H]1CCc2nc(N)sc2C1` [Pramipexole dihydrochloride], the “pronephric angle neck segment” value was 1.01 ± 0.046.
`OCCN1CCN(CC/C=C2/c3ccccc3Sc3ccc(Cl)cc32)CC1` [Zuclopenthixol dihydrochloride] was tested, and the “pronephric angle neck segment” value was 1.01 ± 0.039.
